These results are taken from PubChem BioAssay (NCI).

Assay in all cases: NCI-60 one-dose screen, 48 h (100 = growth as untreated, 0 = no growth, -100 = all killed)
Holding throughout (details): 10 µM unless noted

Assay [1] has as its system NCI-H23 lung.
For assay [2], the system named is NCI-H226 lung.
Assay [3] has as its system NCI-H322M lung.
Assay [4] concerns NCI-H460 lung.
Assay [5] has as its system NCI-H522 lung.
Assay [6] deals with A549/ATCC NSCLC.
Assay [7] has as its system 786-0 renal.
The subject of assay [8] is COLO 205 colon.
The subject of assay [9] is DU-145 prostate.
Assay [10] deals with K-562 leukemia.
The subject of assay [11] is MALME-3M melanoma.
Assay [12] has as its system MDA-MB-231 breast.
Assay [13] has as its system RXF 393 renal.
The subject of assay [14] is SF-268 CNS.
Assay [15] relates to SF-295 CNS.
The test system of assay [16] is SF-539 CNS.
For assay [17], the system named is UACC-257 melanoma.
The test system of assay [18] is M14 melanoma.
In assay [19] the test system is HCT-15 colon.
Assay [20] relates to HOP-62 NSCLC.

The panel holds about 83,000 compounds, 20% with a hit somewhere; the sample as a whole holds those more often.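 Method: cells in 96-well plates; compound added at one concentration; 48 h incubation; percent growth measured; values under 10 scored active.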 A number with no mark means an inactive call. Active and inactive are the calls of the source.

For `O=C1/C(=C/c2ccc3cccc(Cl)c3n2)SC(=S)N1CCc1ccc(O)cc1`, the growth is 94.1% in assay [1]; 86.1% in assay [2]; 91.6% in assay [3]; 99.1% in assay [4]; 54.9% in assay [5]; 93.6% in [6]. In addition, the growth is 94.2% in assay [7]; 107% in assay [8]; 101% in assay [9]; 86.2% in [10]; 74.7% in assay [11]; 79.9% in assay [12]. For the same compound, the growth is 103% in assay [13]; 84.9% in [14]; 91.9% in assay [15]; 86.9% in assay [16]; 100% in assay [17]; 90.8% in assay [18]. Besides, the growth in assay [19] is 86.1%.
As to `CCC(CC)NCCCCCNc1cc(OC)cc2cccnc12`, the growth in [1] was 94.7%; in assay [2] it was 96.6%; in [3] it was 120%; in [4], 105%; in assay [5], 97.7%; in assay [6] it was 96.1%. Also, the growth in assay [7] was 95%; in [8] it was 82.7%; in assay [9], 102%; in assay [10], 85.1%; in [11], 119%; in assay [12], 83.9%. In addition, the growth in [13] was 88.1%; in [14] it was 85.3%; in assay [15], 113%; in [16], 92%; in [17], 101%; in [19], 92.6%.
For the compound `O=C(C(=O)N1CCCCC1)c1ccc(OC2OC(CO)C(O)C(O)C2O)cc1` (stereo not drawn), the growth in assay [1] is 101%; in assay [2] it was 102%; in [3], 116%; in assay [4], 114%; in assay [5] it was 85.3%; in assay [6], 101%. In addition, the growth in assay [7] is 106%; in assay [9], 115%; in [11] it was 101%; in [12] it was 110%; in [13] it was 104%; in [14], 105%. Besides, the growth in assay [15] was 125%; in assay [16], 100%; in assay [17], 106%; in [18], 99.1%; in assay [19] it was 108%.
Turning to `Nc1ccc(C2=NN(c3ccccc3)C(c3ccc(Cl)cc3)C2)cc1` (stereo not drawn), the growth in [1] was 92.8%; in [2] it was 90.9%; in assay [3], 88.2%; in assay [4], 99.4%; in [5], 22.7%; in [6], 83.1%. Also, the growth in assay [7] is 78.4%; in assay [8] it was 101%; in [9] it was 81.7%; in [10] it was 17.5%; in assay [11] it was 105%; in assay [12], 88.5%. For the same compound, the growth in assay [14] was 82.5%; in assay [15] it was 86.6%; in assay [16] it was 81.2%; in assay [17], 82.1%; in assay [18], 72.7%; in [19], 48.7%.
Turning to `c1ccc2c(c1)[nH]c1c2cc[n+]2cc3c(cc12)CCCC3`, the growth is 40.6% in assay [1]; 35.5% in assay [2]; 29.8% in assay [3]; 18.8% in assay [20]; 15.2% in assay [4]; 64% in [6]. Also, the growth is 48.7% in [7]; 36.3% in assay [8]; 40.9% in [9]; 16.9% in assay [10]; 3.13% (active) in assay [11]; 31.4% in assay [12]. The growth in [13] was 76.8%; in assay [14], 23%; in assay [16], 37.6%; in assay [17], 38.4%; in assay [18], 19.7%; in assay [19] it was 96.9%.
Consider `CC(C)(C)c1ccc(S(=O)(=O)O)s1`, for which the growth was 115% in assay [1]; 107% in [2]; 111% in [3]; 106% in assay [4]; 89.6% in assay [5]; 99.2% in [6]. The growth is 95.6% in [7]; 108% in assay [9]; 77% in assay [10]; 93.1% in [12]; 105% in [13]; 102% in assay [14]. The growth is 99.3% in assay [16], 117% in assay [17], 107% in assay [18] and 107% in [19].
`N#CCNc1ccccc1N`: the growth in [1] is 86.6%; in assay [2], 101%; in assay [3], 82%; in assay [4], 101%; in assay [5], 65.4%; in assay [6] it was 92.2%. The growth in assay [7] was 99%; in assay [8], 90.2%; in assay [9], 106%; in assay [10], 97.3%; in assay [11], 96.2%; in assay [12], 101%. In addition, the growth was 110% in assay [13]; 102% in [14]; 106% in assay [15]; 103% in [16]; 98.3% in assay [17]; 93.4% in assay [18]. Moreover, the growth in assay [19] was 108%.
For the compound `C/C(=C\CCc1ccsc1)CC/C=C(\C)CCCN1CCN(CCO)CC1`, the growth in assay [1] was 62.2%; in assay [2], 67.7%; in assay [3] it was 71.8%; in [4], 14.6%; in assay [5], 71.5%; in assay [6] it was 44.8%. In addition, the growth in [7] is 32.8%; in assay [8] it was -9.2% (active); in assay [9] it was 76.4%; in assay [10] it was -27.4% (active); in [11], -14.4% (active); in assay [12], 27%. Moreover, the growth in [14] was 71.7%; in assay [15], 35.9%; in assay [16], 57.8%; in assay [17] it was 11.4%; in assay [18], 14.2%; in assay [19], -22.2% (active).
For `O[C@@H]1Cc2ccc3ccccc3c2N[C@H](c2ccoc2)C1`, the growth is 96.6% in assay [1]; 93.5% in assay [2]; 112% in assay [3]; 116% in [4]; 94.8% in assay [5]; 100% in [6]. For the same compound, the growth in [7] is 108%; in [8], 107%; in assay [9] it was 112%; in assay [10] it was 102%; in [12], 96.2%; in assay [13], 108%. The growth in assay [14] is 105%; in assay [15], 110%; in [16], 93.6%; in [17], 105%; in assay [18] it was 101%; in assay [19] it was 111%.
As to `Cn1cc(-c2nc(-c3c[nH]c4ncccc34)cs2)c2cccnc21`, the growth in assay [1] is 63.1%; in [2], 70%; in [3], 64.3%; in assay [4], 46.6%; in assay [5], 46.5%; in [6] it was 69.6%. The growth in assay [7] was 60.6%; in assay [11] it was 84.8%; in assay [12] it was 47.6%; in assay [13], 54.6%; in assay [14], 91.5%; in assay [15], 71.1%. Also, the growth in [16] was 69.1%; in [17] it was 105%; in [18], 42.5%; in assay [19] it was 43.6%.
For the compound `Clc1ccc(-n2cnc3c(Cl)ncnc32)cc1Cl`, the growth in assay [1] is 87%; in assay [2], 102%; in assay [3], 64.8%; in assay [20], 83.6%; in assay [4], 101%; in assay [6] it was 95.5%. For the same compound, the growth was 98.7% in assay [7]; 92.2% in assay [8]; 76.6% in [9]; 61.1% in [10]; 85% in assay [11]; 87.5% in [12]. Further, the growth is 97.3% in [13]; 78.3% in [14]; 119% in assay [15]; 104% in [16]; 84.4% in assay [17]; 48.4% in assay [18]. The growth in [19] was 60.4%.
Take `COc1ccc2c(c1)nc(N)c1c3ccccc3cn21`: the growth in assay [1] is 79.1%; in [2], 95.3%; in assay [3] it was 88.1%; in [4], 72.4%; in assay [5], 58.1%; in assay [6] it was 75.9%. The growth in assay [7] is 92.7%; in assay [11], 65.2%; in assay [12], 85.5%; in assay [13] it was 77.1%; in assay [14], 81%; in assay [15] it was 79.5%. For the same compound, the growth in assay [16] is 94.3%; in [17], 85.9%; in assay [18] it was 63.1%; in assay [19], 56.4%.
In the case of `CCOC(Cc1c(N)[nH]c(=S)[nH]c1=O)OCC`, the growth in [1] was 104%; in assay [2] it was 96.8%; in [3], 98.9%; in assay [4], 114%; in assay [5], 93%; in [6] it was 104%. The growth in assay [7] is 109%; in assay [8], 105%; in assay [9], 115%; in [10], 98.5%; in assay [11] it was 99.5%; in assay [12], 111%. The growth in [13] is 108%; in assay [14], 111%; in [16] it was 99.4%; in [17] it was 103%; in [18] it was 105%; in [19], 106%.
Take `O=C(C(Br)Br)C(Br)C(Br)c1ccccc1` (stereo not drawn): the growth is 90.1% in [1]; 95% in [2]; 109% in assay [3]; 104% in assay [4]; -33.3% (active) in assay [5]; 98.5% in [6]. In addition, the growth in assay [7] was 107%; in assay [8], 4.54% (active); in assay [9], 87.4%; in [10], 18.9%; in [11] it was -37.9% (active); in assay [12] it was 109%. Moreover, the growth in assay [13] is 25.3%; in [14], 116%; in assay [15] it was 116%; in assay [16], 97.2%; in assay [17], 57.7%; in assay [18] it was 81.5%. The growth in [19] is 20.5%.
As for `Cc1ccc(C(=O)Nc2ccc(Cl)cc2C(=O)NCc2ccccc2)cc1`, the growth in assay [1] was 96.7%; in [2] it was 92.9%; in assay [3] it was 98.2%; in assay [4], 92.4%; in assay [5] it was 53.9%; in assay [6], 85.9%. The growth was 97.8% in assay [7]; 97.4% in assay [8]; 96% in assay [9]; 30% in assay [10]; 88.9% in assay [11]; 95.8% in assay [12]. Moreover, the growth in assay [13] is 87.4%; in [14], 94.2%; in assay [16] it was 82.3%; in [17] it was 85.2%; in assay [18] it was 74.9%; in assay [19], 57.4%.
Turning to `COC(=O)C[C@@H]1CC=CC(=O)/C1=C(O)/C=C/c1ccccc1`, the growth was -43.4% (active) in assay [1]; -40.6% (active) in assay [2]; -14.4% (active) in [3]; -42.5% (active) in [4]; -64.2% (active) in [5]; -0.275% (active) in assay [6]. The growth was -77.5% (active) in assay [7]; -57.2% (active) in [8]; -28.4% (active) in [9]; 3.07% (active) in [10]; -60% (active) in assay [11]; -63% (active) in [12]. For the same compound, the growth is -83.6% (active) in [13]; 22.3% in [14]; -14.6% (active) in assay [15]; -39.1% (active) in [16]; -39.3% (active) in assay [17]; -70.2% (active) in assay [18]. The growth in assay [19] is -53.9% (active).
For the compound `O=C1CN(CO)C(=O)CN1CO`, the growth is 103% in [1]; 113% in [2]; 100% in assay [3]; 104% in assay [4]; 98.9% in assay [5]; 103% in assay [6]. Moreover, the growth in assay [7] was 105%; in [8], 116%; in [9], 114%; in [11], 103%; in assay [12], 108%; in [14] it was 105%. Also, the growth in assay [15] was 101%; in [16], 115%; in [17], 99.8%; in [18] it was 104%; in assay [19], 106%.
